Measured values taken from PubChem BioAssay (NCI).
About 79,000 compounds went through this panel and 15% of them were active in at least one assay; those are over-represented in the sample as a whole. The source made the active and inactive calls. Cut-off read from the data, not from the text of the source: active = growth inhibition above about 70%; inactive = the rest.

Tests used:
[1] = NCI Yeast Anticancer Drug Screen. Data for the rad52 strain (AID 147);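 note: 0% = growth of vehicle-treated control cultures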; settings: S. cerevisiae rad52 mutant growth inhibition, active compounds read high
Procedure, shortened: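 Genetically altered yeast (DNA damage repair defect) treated with compound; inhibition calculated relative to vehicle.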

[2] = NCI Yeast Anticancer Drug Screen. Data for the wt1 strain (AID 149);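 note: 0% = growth of vehicle-treated wt1 cultures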; settings: S. cerevisiae wt1 strain (SPY 50644) growth inhibition, active compounds read high
Procedure, shortened: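 Yeast wt1 strain exposed to compounds; growth inhibition measured relative to vehicle-treated controls.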

[3] = NCI Yeast Anticancer Drug Screen. Data for the rad50EPP+ strain (AID 151);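 note: 0% = growth of vehicle-treated control cultures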; settings: S. cerevisiae rad50 mutant strain, active compounds read high
Procedure, shortened: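 Strain rad50EPP+; compound exposure; % growth inhibition vs vehicle.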

[4] = NCI Yeast Anticancer Drug Screen. Data for the mgt1 strain (AID 153); settings: S. cerevisiae mgt1 mutant growth inhibition, active compounds read high
Procedure, shortened: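 Read-out: yeast growth inhibition vs vehicle control. Strain mgt1, drawn from a panel altered in DNA damage repair or cell cycle control.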

[5] = NCI Yeast Anticancer Drug Screen. Data for the rad50 strain (AID 155);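 note: 0% = growth of vehicle-only cultures of the same strain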; settings: S. cerevisiae rad50 strain growth inhibition, active compounds read high
Procedure, shortened: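 Yeast carrying a defined DNA repair defect were exposed to test compounds, and growth was compared with vehicle-treated controls to give percent inhibition.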

[6] = NCI Yeast Anticancer Drug Screen. Data for the mec2-1 strain (AID 157); settings: S. cerevisiae mec2-1 strain, active compounds read high
Procedure, shortened: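 Cells of the genetically defined mec2-1 yeast strain are incubated with test compound. Inhibition of growth is calculated against vehicle-treated controls.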

[7] = NCI Yeast Anticancer Drug Screen. Data for the rad14 strain (AID 159);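 note: 0% = growth of vehicle-treated control cultures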; settings: S. cerevisiae rad14 strain growth inhibition, active compounds read high
Procedure, shortened: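 Yeast cells carrying a defined DNA-repair defect were exposed to compounds, and growth inhibition was calculated relative to vehicle-treated control cultures.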

[8] = NCI Yeast Anticancer Drug Screen. Data for the CLN2oe strain (AID 163);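 note: 0% = growth of vehicle-only control cultures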; settings: S. cerevisiae CLN2oe strain, active compounds read high
Procedure, shortened: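 Strain altered in cell-cycle control, incubated with compound; growth compared to solvent-treated controls.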

[9] = NCI Yeast Anticancer Drug Screen. Data for the cln2 rad14 strain (AID 165);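 note: 0% = growth equal to vehicle treated cultures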; settings: S. cerevisiae cln2 rad14 strain, active compounds read high
Procedure, shortened: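 The screen exposed genetically defined yeast (cln2 rad14) to test compounds and scored growth inhibition relative to vehicle-treated controls.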

[10] = NCI Yeast Anticancer Drug Screen. Data for the bub3 strain (AID 167); settings: S. cerevisiae bub3 mutant strain, active compounds read high
Procedure, shortened: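 Compounds were applied to a genetically altered yeast strain carrying a cell-cycle control defect. Growth inhibition was scored against vehicle-treated controls.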

[11] = NCI Yeast Anticancer Drug Screen. Data for the wt2 strain (AID 169);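 note: 0% = growth of vehicle-treated yeast cultures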; settings: S. cerevisiae wt2 strain growth inhibition, active compounds read high
Procedure, shortened: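 Steps: yeast strain treated with compound; growth recorded; inhibition calculated relative to cultures given vehicle alone.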

[12] = NCI Yeast Anticancer Drug Screen. Data for the mlh1 strain (AID 171);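 note: 0% = growth of vehicle-treated control cultures of the same strain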; settings: S. cerevisiae mlh1 strain growth inhibition, active compounds read high
Procedure, shortened: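 Yeast screen: mutant strain plus compound, growth scored against vehicle control wells.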

[13] = NCI Yeast Anticancer Drug Screen. Data for the sgs1 strain (AID 173);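 note: 0% = growth of vehicle-only control cultures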; settings: S. cerevisiae sgs1 mutant, active compounds read high
Procedure, shortened: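 Inhibition of yeast growth served as the measure. The mutant strain was treated with each compound, and growth was normalised to cultures receiving vehicle alone.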

[14] = NCI Yeast Anticancer Drug Screen. Data for the mlh1 rad18 strain (AID 175); settings: S. cerevisiae mlh1 rad18 strain growth inhibition, active compounds read high
Procedure, shortened: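 Compound-treated yeast growth, normalised to vehicle controls. Strain bears defined DNA repair mutations.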

[15] = NCI Yeast Anticancer Drug Screen. Data for the rad18 strain (AID 177); settings: S. cerevisiae rad18 mutant growth inhibition, active compounds read high
Procedure, shortened: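 Inhibition values reflect reduced yeast growth compared with vehicle-treated controls, using a strain engineered with a DNA damage repair defect.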

[16] = at 5.0 µM (retest, dose inferred, filed as 0.5)
[17] = at 50.0 µM (retest, dose inferred, filed as 5.0)

Measured: growth inhibition

CC(/C=C/c1ccc(Cl)cc1)=N\NC(=S)NCC(C)C
inactive: [1]; at 1.2 µM -1% | [1]; at 3.7 µM -4% | [1]; at 11.0 µM 4% | [1]; at 33.0 µM 5% | [1]; at 100.0 µM 33% | [2]; at 1.2 µM -2% | [2]; at 3.7 µM -5% | [2]; at 11.0 µM 1% | [2]; at 33.0 µM -1% | [2]; at 100.0 µM 21% | [3]; at 1.2 µM -3% | [3]; at 3.7 µM -5% | [3]; at 11.0 µM 10% | [3]; at 33.0 µM 12% | [3]; at 100.0 µM 28% | [4]; at 1.2 µM -6% | [4]; at 3.7 µM -2% | [4]; at 11.0 µM -4% | [4]; at 33.0 µM 8% | [4]; at 100.0 µM 35% | [5]; at 1.2 µM -1% | [5]; at 3.7 µM 1% | [5]; [16] 1% | [5]; at 11.0 µM 4% | [5]; at 33.0 µM 11% | [5]; [17] 42% | [5]; at 50.0 µM 39.8% | [5]; at 100.0 µM 34% | [6]; at 1.2 µM -2% | [6]; at 3.7 µM -3% | [6]; [16] -9% | [6]; at 11.0 µM -4% | [6]; at 33.0 µM -1% | [6]; [17] 7% | [6]; at 50.0 µM 66.7% | [6]; at 100.0 µM 30% | [7]; at 1.2 µM 1% | [7]; at 3.7 µM -1% | [7]; at 11.0 µM -2% | [7]; at 33.0 µM 5% | [7]; at 100.0 µM 24% | [8]; at 1.2 µM 0% | [8]; at 3.7 µM -8% | [8]; at 11.0 µM -8% | [8]; at 33.0 µM 5% | [8]; at 100.0 µM 28% | [9]; [16] 3% | [9]; [17] 37% | [9]; at 50.0 µM 17.6% | [10]; at 1.2 µM -1% | [10]; at 3.7 µM -1% | [10]; [16] 27% | [10]; at 11.0 µM -6% | [10]; at 33.0 µM 5% | [10]; [17] 68% | [10]; at 100.0 µM 37% | [11]; at 1.2 µM -7% | [11]; at 3.7 µM -5% | [11]; at 11.0 µM -12% | [11]; at 33.0 µM -2% | [11]; at 100.0 µM 24% | [12]; at 1.2 µM -3% | [12]; at 3.7 µM -5% | [12]; at 11.0 µM -3% | [12]; at 33.0 µM 7% | [12]; at 100.0 µM 36% | [13]; at 1.2 µM -13% | [13]; at 3.7 µM -8% | [13]; at 11.0 µM -6% | [13]; at 33.0 µM 7% | [13]; at 100.0 µM 34% | [14]; [16] 32% | [14]; [17] 64% | [15]; at 1.2 µM -7% | [15]; at 3.7 µM -4% | [15]; at 11.0 µM -1% | [15]; at 33.0 µM 3% | [15]; at 100.0 µM 32%
active: [10]; at 50.0 µM 85.4% | [14]; at 50.0 µM 77.3%
